Screening data: PubChem BioAssay, several laboratories
The full list was thinned out, with hits kept by preference.
GIRK2 act: Activators of human GIRK2-containing channels; HEK293 GIRK2/NPY4 cells, thallium flux fluorescence; AID 1259324; 34,000 tested, under 10 active; activation (% efficacy), % for hits at 37.5 µM;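 active = primary screen hit, no activity in plain HEK293 cells, and in GIRK2-only cells above 5% efficacy rising with concentration; inactive = the rest, including fluorescent compounds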;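 note: efficacy is normalized control-subtracted fluorescence 15 s after thallium addition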
AMPAR-TARP mod: modulators of AMPA receptor GluA2-stargazin complexes | O88602+P19491 | AID 1259245 | 40,000 tested, 3.5% active | HEK293 GluA2+stargazin, membrane potential dye (FDSS), glutamate EC50; hits were called plate by plate, in both directions | calls only at 30 µM;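 active = any of four per-well response measures lying three or more SD from its plate-wide compound average, in either direction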
Target sequence (O88602 whole entry, looked up): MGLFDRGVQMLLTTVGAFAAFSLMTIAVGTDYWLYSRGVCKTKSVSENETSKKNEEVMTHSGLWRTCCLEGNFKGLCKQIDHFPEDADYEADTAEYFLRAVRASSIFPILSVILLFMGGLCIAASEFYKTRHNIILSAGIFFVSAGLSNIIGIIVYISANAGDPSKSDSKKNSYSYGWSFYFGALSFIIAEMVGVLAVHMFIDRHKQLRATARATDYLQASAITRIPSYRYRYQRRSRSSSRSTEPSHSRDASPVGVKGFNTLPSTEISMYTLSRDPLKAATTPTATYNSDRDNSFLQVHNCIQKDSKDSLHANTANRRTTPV
Target sequence (P19491 whole entry, looked up): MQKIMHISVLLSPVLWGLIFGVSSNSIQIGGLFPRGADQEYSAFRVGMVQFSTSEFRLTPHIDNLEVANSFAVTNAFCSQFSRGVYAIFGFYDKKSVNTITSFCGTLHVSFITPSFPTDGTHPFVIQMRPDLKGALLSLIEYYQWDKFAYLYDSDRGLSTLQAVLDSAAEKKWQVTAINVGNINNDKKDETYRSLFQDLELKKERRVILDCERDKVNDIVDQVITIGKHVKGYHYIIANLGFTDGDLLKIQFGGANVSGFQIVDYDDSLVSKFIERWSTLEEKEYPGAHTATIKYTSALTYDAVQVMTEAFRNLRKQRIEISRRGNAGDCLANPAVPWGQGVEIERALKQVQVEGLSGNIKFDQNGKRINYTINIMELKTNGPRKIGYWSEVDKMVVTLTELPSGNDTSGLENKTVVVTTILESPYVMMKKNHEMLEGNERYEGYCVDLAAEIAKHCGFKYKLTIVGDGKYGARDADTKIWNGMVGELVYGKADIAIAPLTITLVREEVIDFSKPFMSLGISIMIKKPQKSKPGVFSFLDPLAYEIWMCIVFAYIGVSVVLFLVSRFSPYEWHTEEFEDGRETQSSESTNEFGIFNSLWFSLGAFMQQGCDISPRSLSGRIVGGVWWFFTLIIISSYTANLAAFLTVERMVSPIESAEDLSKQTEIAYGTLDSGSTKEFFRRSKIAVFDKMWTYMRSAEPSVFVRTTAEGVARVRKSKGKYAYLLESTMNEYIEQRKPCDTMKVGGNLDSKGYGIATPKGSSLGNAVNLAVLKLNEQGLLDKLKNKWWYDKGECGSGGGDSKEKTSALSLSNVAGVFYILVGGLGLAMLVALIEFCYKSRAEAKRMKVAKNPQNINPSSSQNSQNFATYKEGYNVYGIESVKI
Large screens that a line does not name were inactive.

O=C(c1cccs1)N(CCN1CCOCC1)c1nc2c(F)cccc2s1	none
Cc1ccc(S(=O)(=O)CCCC(=O)N(CCN(C)C)c2nc3ccc([N+](=O)[O-])cc3s2)cc1	AMPAR-TARP mod active
COc1cc(Cl)c(C)cc1NC(=O)Cn1nc2c(cc1=O)CCCC2	none
CCOc1ccc(-n2nnnc2CN2CCN(C(=O)c3c(F)cccc3Cl)CC2)cc1	AMPAR-TARP mod active
O=C(CC1CCCC1)Nc1nc(CSCc2ccc(F)cc2)cs1	AMPAR-TARP mod active
O=C(NCc1n[nH]c(=O)c2ccccc12)c1ccc(=O)[nH]c1	none
CN(C1CCCC1)S(=O)(=O)c1ccc(C(=O)Nc2ccc3sccc3c2)cc1	none (no result: GIRK2 act)
O=C(NCc1cccs1)C(=O)NCC1CCN(Cc2cccs2)CC1	none
CC(C)Oc1ccc(C(=O)N2CCN(c3ncnc4c3nnn4-c3ccc(F)cc3)CC2)cc1	none (no result: GIRK2 act)
Cc1ccc(CSc2nc(CC(=O)NCCC3=CCCCC3)cs2)cc1	AMPAR-TARP mod active
O=C(Nc1ccc2c(c1)CN(C(=O)C1CC1)CC2)c1ccc2nsnc2c1	AMPAR-TARP mod active
O=C(Nc1ccc(-c2ccc(N3CCOCC3)nn2)cc1)Nc1cccc(Cl)c1	AMPAR-TARP mod active
Cc1cccc(-n2nc3c(c2-n2cccc2)CN(C(=O)c2cc(C)oc2C)C3)c1	AMPAR-TARP mod active
COC(=O)c1scc(-c2ccccc2)c1S(=O)(=O)N1CCN(Cc2ccccc2)CC1	AMPAR-TARP mod active (no result: GIRK2 act)
Cc1c(C)n2c3c(=O)n(CC(N)=O)c(=O)n(C)c3nc2n1C(C)C	none
CCOC(=O)N1CCc2c(sc(NC(=O)c3cc(C)no3)c2C#N)C1	none
COc1ccc2sc(=NC(=O)c3cc(C)no3)n(CCSC)c2c1	AMPAR-TARP mod active
CSc1nn(C(=O)CCl)c(N)c1S(=O)(=O)c1ccccc1	none (no result: GIRK2 act)
COC(=O)c1c(NC(=O)c2cc(C)no2)sc2c1CC(C)(C)NC2(C)C	none (no result: AMPAR-TARP mod)
CCCn1c(C2CC(=O)N(C(C)(C)C)C2)nc2ccccc21 (configuration not stated)	none (no result: GIRK2 act)
Cc1ccccc1-c1ccc(SCC(=O)NCc2ccc3c(c2)OCO3)nn1	AMPAR-TARP mod active
COc1ccc(SCC(=O)Nc2nc(-c3ccncc3)cs2)cc1	none (no result: GIRK2 act)
O=C(CCCS(=O)(=O)c1ccc(Cl)cc1)Nc1nc2ccc([N+](=O)[O-])cc2s1	none (no result: GIRK2 act)
O=C(Nc1nnc(-c2ccc(Br)s2)o1)c1ccc(Cl)s1	AMPAR-TARP mod active
CC(C)NC(=O)CSc1nnc2n(Cc3ccccc3)c(=O)c3ccc(C(=O)NC(C)C)cc3n12	AMPAR-TARP mod active
COc1ccc(-c2ccc(N3CCN(C(=O)CCCc4ccccc4)CC3)nn2)cc1OC	none
O=C(NCCc1ccccc1)N1CCC(c2nnc(C3CC3)o2)CC1	none (no result: GIRK2 act)
COC(=O)c1scc(-c2ccccc2)c1S(=O)(=O)N1CCCC1	none (no result: GIRK2 act)
O=C(NCC(F)(F)F)c1ccc(N2CCC(Cc3ccccc3)CC2)nn1	AMPAR-TARP mod active
CCC(=O)OCCN1C(=O)c2cccc3c(N4CCCCC4)ccc(c23)C1=O	AMPAR-TARP mod active (no result: GIRK2 act)
O=C(CCc1csc(NC(=O)c2ccc(F)cc2)n1)NCC1CCCCC1	none
CCCCn1c(=O)c2c(nc3n2CC(C)CN3c2ccccc2OC)n(C)c1=O (configuration not stated)	none (no result: GIRK2 act)
CC1(C)CC(=O)C2=C(C1)NC1=C(C(=O)c3ccccc31)C2c1ccc(C(F)(F)F)cc1 (configuration not stated)	AMPAR-TARP mod active (no result: GIRK2 act)
CN(C)CCN(C(=O)c1ccnn1C)c1nc2c(F)cc(F)cc2s1	none (no result: AMPAR-TARP mod)
COC1CCN(S(=O)(=O)c2ccc(Br)s2)CC1	none (no result: GIRK2 act)
COc1ccc(CCC(=O)Nc2ccc(N3CCCCC3=O)c(OC)c2)cc1	none
O=C(Nc1ccc(Cl)cc1)c1ccc(=O)n(Cc2cccc(Cl)c2)c1	none
Cc1ccc(CN2C(=O)N(c3ccc(C)c(Cl)c3)C3CS(=O)(=O)CC32)cc1 (configuration not stated)	none
COc1ccc(-c2ccc(=O)n(CCNS(=O)(=O)c3ccc(OC)c(OC)c3)n2)cc1	none (no result: GIRK2 act)
CC1(C)CC(=O)C2=C(C1)NC1=C(C(=O)c3ccccc31)C2c1cccnc1 (configuration not stated)	none (no result: GIRK2 act)
CCSc1ccccc1C(=O)N1CCN(c2ncnc3c2nnn3-c2ccc(OC)cc2)CC1	AMPAR-TARP mod active (no result: GIRK2 act)
CC(C)CCNC(=O)CCCCn1c(=O)c2ccccc2n(CC(=O)NCc2ccccc2)c1=O	AMPAR-TARP mod active (no result: GIRK2 act)
CCOC(=O)c1c(SCC(=O)O)nc(=O)[nH]c1C	none
CC(C)c1nnc(C2CCN(C(=O)c3cccnc3)CC2)o1	none
COc1ccc(OC)c(S(=O)(=O)Nc2ccc(-c3cn4ccccc4n3)cc2)c1	none (no result: GIRK2 act)
COc1ccc(C2(CNS(=O)(=O)c3c(C)n[nH]c3C)CCCC2)cc1	AMPAR-TARP mod active
O=C(Nc1nc2ccc([N+](=O)[O-])cc2s1)c1ccc(=O)n(Cc2c(F)cccc2Cl)c1	AMPAR-TARP mod active
COc1ccc(-c2noc(Cn3cnc4c(nnn4-c4ccccc4)c3=O)n2)cc1OC	none
COc1ccc(-c2cc(CC(=O)N3CCc4ccccc4C3)no2)cc1OC	none
Cc1ccc(CNC(=O)Cn2cnc(-c3ccc(C)cc3)cc2=O)cc1	none
O=C(NCCn1nc(C2CC2)n(-c2ccccc2)c1=O)c1ccc2nc[nH]c2c1	none
CCc1ccc(S(=O)(=O)Nc2ccc3c(c2)N(C(=O)C2CC2)CC3)s1	AMPAR-TARP mod active
O=C(Nc1onc2c1CSC2)c1cnc2ccccc2n1	none
COc1ccc(NC(=O)Cn2nc(SC)c(S(=O)(=O)c3ccc(OC)cc3)c2N)cc1	none (no result: GIRK2 act)
C=CCNC(=O)C(=O)NCCc1ccc2c(c1)CCCN2C	none
Cn1c(=O)c2c(nc(CN3CCN(c4ccc(F)cc4)CC3)n2CC(=O)C(C)(C)C)n(C)c1=O	none
CC(c1ccccc1)N1C(=O)CC(N2CCOCC2)C1=O (configuration not stated)	AMPAR-TARP mod active (no result: GIRK2 act)
CSc1ccccc1CN1CCC(CNC(=O)/C=C/c2ccccc2)CC1	AMPAR-TARP mod active
Cc1cc(Br)c2nc(-c3ccncc3)oc(=O)c2c1	AMPAR-TARP mod active
COc1ccc(CCC(=O)Nc2cc(-n3c(C)nc4ccccc4c3=O)ccc2F)cc1	none
CC(Oc1ccccc1)C(=O)NCCCn1cccc1 (configuration not stated)	none
CCCc1c(C(=O)Nc2cc(OC)ccc2OC)nnn1-c1ccccc1	none
N#Cc1ccsc1NC(=O)CCCS(=O)(=O)c1ccccc1	AMPAR-TARP mod active
CCNc1nc2c(c(=O)n(Cc3ccc(C)cc3)c(=O)n2C)n1C	none (no result: GIRK2 act)
O=C(CCCS(=O)(=O)c1ccccc1)Nc1nc(-c2ccc(Br)s2)cs1	AMPAR-TARP mod active
Cc1cc(=O)[nH]c2cc(NC(=O)CSC3CCCC3)ccc12	none (no result: AMPAR-TARP mod)
COC(=O)NCC1(c2ccc(OC)cc2)CCCC1	none
O=C(C1CC1)N1CCN(Cc2nnnn2-c2ccc(F)c(F)c2)CC1	none
c1ccc(N2CCN(c3nc(NCc4ccco4)c4ccccc4n3)CC2)cc1	none (no result: GIRK2 act)
O=C(CCCSc1ccc(F)cc1)Nc1nnc(Cc2cccs2)o1	none (no result: AMPAR-TARP mod)
Cc1c(Cl)cccc1S(=O)(=O)NCC(O)c1ccsc1 (configuration not stated)	none
COc1cccc(OCCn2c(CN3CCCCC3)nc3ccccc32)c1	none (no result: GIRK2 act)
